# Screening results: PubChem BioAssay, several laboratories
# A selection: hits, their analogues and other compounds. The true share with any hit is near 27%.
# CYP2C9 inh – inhibitors of human CYP2C9. AID 777. P11712. 96,000 tested, 20% active. inhibition, % at 5 µM. CYP2C9 Supersomes, luciferin-H conversion, luminescence;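 active = blocking of liver enzyme CYP2C9 beyond about 50% at 5 µM, limit read from the data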
# CYP2C9 act – increases human cytochrome P450 2C9 activity; recombinant CYP2C9, luciferin-H conversion, luminescence; stronger effect = higher value; factor 1 = untreated enzyme, 0 = blocked; activation factor at 5 µM; 96,000 tested, 1.4% active; P11712;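 active = activation factor of 2 or more for CYP2C9 at a 5 µM dose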
# CYP2C19 inhib – inhibitors of human CYP2C19; CYP2C19 Supersomes, luciferin-H EGE luminescence, 30 min; 96,000 tested, 21% active; inhibition, % at 5 µM;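 active = CYP2C19 inhibition above a set limit at 5 µM in the primary screen, cut at about 50% in these data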
# CYP2C19 activ – increases human CYP2C19 enzyme activity | recombinant CYP2C19, luciferin-H EGE luminescence; stronger effect = higher value; 0 = fully inhibited enzyme, 1 = untreated enzyme | activation factor at 5 µM | 96,000 tested, under 10 active;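 active = activation factor of at least 2 at 5 µM in the primary screen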
# Cav32 inh – inhibitors of human Cav3.2 T-type calcium channel; O95180; Cav3.2-expressing cells, Fluo-4 calcium fluorescence FDSS; stronger effect = lower value; B-score at 10 µM; 100,000 tested, 4% active; AID 449739;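 active = single-dose well whose peak fluorescence ratio is a statistical outlier from its plate by either plate-standardised score or position-corrected B-score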
# Hits are given with their value; . = inactive; / = no result shown.
SMILES,CYP2C9 inh,CYP2C9 act,CYP2C19 inhib,CYP2C19 activ,Cav32 inh
C(#CCN1CCOCC1)COCCCOC(c1ccccc1)c1ccccc1,70,.,59,.,.
CCn1c(SCc2ccccc2)nnc1C1CCN(S(=O)(=O)c2ccc(OC)cc2)CC1,.,2,.,.,.
COC(=O)c1cc(NC(=O)CN(c2ccccc2OC)S(=O)(=O)c2ccccc2)ccc1Cl,97,.,52,.,.
Clc1ccc(/C=N/c2c(-c3ccc(Cl)cc3)nc3n2CCS3)cc1,.,.,.,.,.
O=C(CCCN1C(=O)c2ccccc2C1=O)NCCC1=CCCCC1,62,.,.,.,.
Cc1cc(C(=O)CSc2nnc(-c3ccncc3)n2-c2ccccc2)c(C)n1C,.,.,84,.,.
Cc1nc(C(=O)Nc2cccc(Cl)c2)nn1-c1cc(OC(C)C)c(Cl)cc1Cl,70,.,62,.,/
COc1ccccc1NC(=O)C(=O)N1N=C(C(C)C)CC1(O)C(F)(F)F (stereo not drawn),.,.,.,.,.
Cc1ccc(CCNC(=O)C2CCN(C(=O)N(C)C)CC2)cc1,.,.,.,.,.
CCOc1ccc(OCC)c(NC(=O)C2C3C=CC(O3)C2C(=O)NCc2ccco2)c1 (stereo not drawn),.,.,51,.,.
Cc1ccc2c(c1)CCCN2C(=O)c1ccc2c(c1)OCO2,.,.,90,.,.
CC(C)OCP(=O)(c1ccccc1)c1ccccc1,.,.,.,.,.
C=CCNC(=O)c1ccccc1NC(=O)Nc1ccccc1,.,.,.,.,.
COc1ccccc1NC(=O)CSc1nnnn1C,.,.,.,.,.
COc1cccc(SCc2noc(C(=O)NCCC(C)C)c2C(=O)NCCC(C)C)c1,/,/,/,/,.
CSc1nnnn1-c1cccc(O)c1,.,2.4,.,.,.
CC1Cc2ccccc2N1C(=O)COc1nc2ccccc2nc1N1CCOCC1 (stereo not drawn),.,.,.,.,/
CCOc1ccc(C2C(C(=O)Nc3ccc(F)cc3)=C(C)Nc3nc(CCCO)nn32)cc1 (stereo not drawn),62.0,.,.,.,.
CCOC(=O)c1[nH]c2ccc(C)cc2c1NC(=O)CN1CCCCC1,.,.,60,.,.
NS(=O)(=O)c1ccc(C(=O)O)cc1,/,/,/,/,.
CC(C)CNC(=S)NC1CC2CCCC(C1)N2Cc1cccs1 (stereo not drawn),.,.,.,.,.
CCCN(C(=O)Cn1ncc2c(=O)oc3ccccc3c21)c1cccc(C)c1,59.9,.,.,.,.
c1ccc(CNc2ncnc3c2cnn3Cc2ccccc2)cc1,/,/,/,/,.
CCCC(=O)C1C(=O)CC(CC(C)SCC)CC1=O (stereo not drawn),.,.,.,.,.
CNc1c([N+](=O)[O-])cnn1-c1ccccc1Cl,.,.,.,.,/
Cc1cccc(-n2nnc(C(=O)NC3CCCc4ccccc43)c2N)c1 (stereo not drawn),.,.,.,.,-6.6
COC(=O)CCN(C(=O)C1C2CC3CC(C2)CC1C3)c1ccccn1 (stereo not drawn),.,.,.,.,.
CCOC(=O)COc1c(Br)cc(C2NC(=O)NC(C)=C2C(C)=O)cc1OC (stereo not drawn),/,/,/,/,.
Cc1nc(N2CCN(Cc3ccc4c(c3)OCO4)CC2)nc2c1C(=O)CC(c1ccco1)C2 (stereo not drawn),88,.,73,.,.
CCN1CCN(c2nc3c(C)cccn3c(=O)c2/C=C(\C#N)S(=O)(=O)c2ccc(C)cc2)CC1,89.2,.,.,.,.
